Active and inactive are the calls of the source. How the source made its calls: active means hit-call score of the fitted dose curve at least 0.9, where 1 is the maximum; inactive means score below 0.9.
Key:
[1] = ATG_GLI_CIS: Attagene CIS-FACTORIAL HepG2 Assay for human Zinc Finger Protein GLI1 (AID 2282945); conditions: HepG2, Attagene cis-factorial reporter mRNA, GLI element; actives raise or lower the signal
Outline: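 HepG2 cells transiently transfected with cis-promoter multiplexed reporter units report endogenous transcription factor activity. After 24 h chemical exposure, reporter mRNA was quantified by RT-PCR, 6-FAM labelling, HpaI digestion and capillary electrophoresis, with bidirectional fitting against DMSO.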

[2] = molecular target: Bile acid receptor (Homo sapiens) (UniProt Q96RI1); assay: ATG_IR1_CIS: Attagene CIS-FACTORIAL HepG2 Assay for human Nuclear Receptor Subfamily 1 Group H Member 4 (NR1H4), IR1 submotif (AID 2282946); conditions: IR1 reporter transcription, actives raise or lower the signal
Chain of Bile acid receptor (Homo sapiens) (Q96RI1 whole entry, looked up): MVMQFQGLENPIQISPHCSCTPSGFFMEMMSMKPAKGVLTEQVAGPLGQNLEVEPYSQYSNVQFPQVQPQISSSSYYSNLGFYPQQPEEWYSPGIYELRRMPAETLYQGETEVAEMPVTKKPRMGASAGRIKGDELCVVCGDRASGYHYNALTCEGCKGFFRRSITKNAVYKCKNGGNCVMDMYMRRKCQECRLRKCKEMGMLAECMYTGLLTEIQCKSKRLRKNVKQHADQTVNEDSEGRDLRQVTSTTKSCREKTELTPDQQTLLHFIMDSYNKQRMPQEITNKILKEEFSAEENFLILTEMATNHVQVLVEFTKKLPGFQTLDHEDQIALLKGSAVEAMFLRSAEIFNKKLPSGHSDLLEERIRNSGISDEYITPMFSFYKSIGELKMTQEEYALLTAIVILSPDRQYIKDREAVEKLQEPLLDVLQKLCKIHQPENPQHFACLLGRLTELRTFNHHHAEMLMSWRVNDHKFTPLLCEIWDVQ
Outline: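 Transient MRTU transfection, HepG2; 24 h dosing; RNA → RT-PCR → 6-FAM primer extension → HpaI digest → capillary electrophoresis fluorescence. Gain/loss of signal fitted relative to DMSO.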

[3] = ATG_GRE_CIS: Attagene CIS-FACTORIAL HepG2 Assay for human Glucocorticoid Response Elements (GRE) (AID 2282947); conditions: HepG2 GRE cis-reporter, Attagene multiplex mRNA; actives raise or lower the signal
Outline: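 Following 24 h chemical exposure of transiently transfected HepG2 cells, total RNA was reverse-transcribed and reporter cDNA amplified, fluorescently labelled and sized by capillary electrophoresis. Signal gain or loss was fitted relative to DMSO vehicle.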

[4] = ATG_ISRE_CIS: Attagene CIS-FACTORIAL HepG2 Assay for human Interferon Regulatory Factor 1 (IRF1) binding to an Interferon-Stimulated Response Element (ISRE) (AID 2282948); conditions: HepG2 ISRE cis-reporter (Attagene), mRNA transcription readout; actives raise or lower the signal
Outline: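 HepG2 cells transiently transfected with multiplexed cis-promoter reporter units; after 24 h compound exposure, reporter mRNA quantified by RT-PCR, FAM labelling, HpaI digestion and capillary electrophoresis. Bidirectional fit versus DMSO baseline.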

[5] = ATG_M_32_CIS: Attagene CIS-FACTORIAL HepG2 Assay for M32 Transcription Factor (Internal Marker) (AID 2282949); conditions: HepG2 Attagene cis-factorial M32 reporter, mRNA; actives raise or lower the signal;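 further: background control marker of the multiplexed CIS panel rather than a real target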
Outline: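 Fluorescent capillary electrophoresis peaks of HpaI-digested, FAM-labelled RT-PCR reporter products give the signal. Source: transiently transfected human liver HepG2 cells, 24 h after chemical dosing; bidirectional fitting against DMSO.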

[6] = ATG_M_06_CIS: Attagene CIS-FACTORIAL HepG2 Assay for M06 Transcription Factor (Internal Marker) (AID 2282950); conditions: HepG2 Attagene CIS-FACTORIAL M06 internal marker reporter; actives raise or lower the signal
Outline: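 Measured 24 h post-dosing in transiently transfected HepG2 cells, this internal-marker endpoint reports reporter mRNA via RT-PCR with fluorescent primer extension and capillary electrophoresis. DMSO served as negative control and baseline for bidirectional fitting.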

[7] = molecular target: Hypoxia-inducible factor 1-alpha (Homo sapiens) (UniProt Q16665); assay: ATG_HIF1a_CIS: Attagene CIS-FACTORIAL HepG2 Assay for human Hypoxia Inducible Factor 1 (HIF1A) (AID 2282951); conditions: HepG2 Attagene cis-factorial HIF1a reporter transcription; actives raise or lower the signal
Chain of Hypoxia-inducible factor 1-alpha (Homo sapiens) (Q16665 whole entry, looked up): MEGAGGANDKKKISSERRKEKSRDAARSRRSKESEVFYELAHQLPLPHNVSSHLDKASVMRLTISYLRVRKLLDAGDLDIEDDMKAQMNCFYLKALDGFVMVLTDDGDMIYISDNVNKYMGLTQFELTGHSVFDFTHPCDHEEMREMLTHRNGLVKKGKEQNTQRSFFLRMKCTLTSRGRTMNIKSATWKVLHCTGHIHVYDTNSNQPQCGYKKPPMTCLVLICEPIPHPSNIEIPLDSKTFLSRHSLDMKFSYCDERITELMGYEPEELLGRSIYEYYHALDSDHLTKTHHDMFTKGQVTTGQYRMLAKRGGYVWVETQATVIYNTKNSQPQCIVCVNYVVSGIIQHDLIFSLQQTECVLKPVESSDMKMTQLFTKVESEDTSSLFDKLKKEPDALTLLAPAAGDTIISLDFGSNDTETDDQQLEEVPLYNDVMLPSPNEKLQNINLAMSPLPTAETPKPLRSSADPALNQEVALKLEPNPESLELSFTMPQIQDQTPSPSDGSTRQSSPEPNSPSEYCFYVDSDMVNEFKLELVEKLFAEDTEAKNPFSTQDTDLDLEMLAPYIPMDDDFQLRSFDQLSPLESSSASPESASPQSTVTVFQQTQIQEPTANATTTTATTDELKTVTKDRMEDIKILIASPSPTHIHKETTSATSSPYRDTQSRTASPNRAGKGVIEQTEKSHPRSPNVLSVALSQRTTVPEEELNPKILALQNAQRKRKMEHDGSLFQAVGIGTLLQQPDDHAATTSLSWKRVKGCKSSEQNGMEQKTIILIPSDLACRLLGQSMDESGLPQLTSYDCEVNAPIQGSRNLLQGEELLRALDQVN
Outline: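 Dosed 24 h, transfected HepG2 cells yielded total RNA whose reporter transcripts were RT-PCR-amplified and sized by capillary electrophoresis using fluorescent labelling; DMSO defined baseline, with gain and loss of signal both fitted.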

[8] = molecular target: Hepatocyte nuclear factor 6 (Homo sapiens) (UniProt Q9UBC0); assay: ATG_HNF6_CIS: Attagene CIS-FACTORIAL HepG2 Assay for human Hepatocyte Nuclear Factor 6 (HNF6) (AID 2282952); conditions: HepG2 Attagene cis-factorial HNF6 reporter transcription; actives raise or lower the signal
Chain of Hepatocyte nuclear factor 6 (Homo sapiens) (Q9UBC0 whole entry, looked up): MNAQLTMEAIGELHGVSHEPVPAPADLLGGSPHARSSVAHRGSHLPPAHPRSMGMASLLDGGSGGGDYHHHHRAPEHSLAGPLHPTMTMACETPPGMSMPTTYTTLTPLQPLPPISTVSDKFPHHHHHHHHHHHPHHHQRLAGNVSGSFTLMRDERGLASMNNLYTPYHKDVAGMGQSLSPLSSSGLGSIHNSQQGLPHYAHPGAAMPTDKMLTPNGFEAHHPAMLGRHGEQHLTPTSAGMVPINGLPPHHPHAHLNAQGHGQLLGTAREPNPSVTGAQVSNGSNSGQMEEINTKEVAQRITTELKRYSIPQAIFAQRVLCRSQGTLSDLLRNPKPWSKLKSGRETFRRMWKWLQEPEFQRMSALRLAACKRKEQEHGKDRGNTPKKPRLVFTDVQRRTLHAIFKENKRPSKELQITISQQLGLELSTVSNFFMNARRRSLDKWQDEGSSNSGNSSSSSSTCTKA
Outline: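 Multiplexed mRNA reporter assay in transfected HepG2; 24 h dosing; RT-PCR plus capillary electrophoresis fluorescence; DMSO-referenced bidirectional curve fitting.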

[9] = molecular target: Heat shock factor protein 1 (Homo sapiens) (UniProt Q00613); assay: ATG_HSE_CIS: Attagene CIS-FACTORIAL HepG2 Assay for human Heat Shock Transcription Factor 1 (HSE) (AID 2282953); conditions: HepG2 HSE cis-reporter, Attagene RNA transcription; actives raise or lower the signal
Chain of Heat shock factor protein 1 (Homo sapiens) (Q00613 whole entry, looked up): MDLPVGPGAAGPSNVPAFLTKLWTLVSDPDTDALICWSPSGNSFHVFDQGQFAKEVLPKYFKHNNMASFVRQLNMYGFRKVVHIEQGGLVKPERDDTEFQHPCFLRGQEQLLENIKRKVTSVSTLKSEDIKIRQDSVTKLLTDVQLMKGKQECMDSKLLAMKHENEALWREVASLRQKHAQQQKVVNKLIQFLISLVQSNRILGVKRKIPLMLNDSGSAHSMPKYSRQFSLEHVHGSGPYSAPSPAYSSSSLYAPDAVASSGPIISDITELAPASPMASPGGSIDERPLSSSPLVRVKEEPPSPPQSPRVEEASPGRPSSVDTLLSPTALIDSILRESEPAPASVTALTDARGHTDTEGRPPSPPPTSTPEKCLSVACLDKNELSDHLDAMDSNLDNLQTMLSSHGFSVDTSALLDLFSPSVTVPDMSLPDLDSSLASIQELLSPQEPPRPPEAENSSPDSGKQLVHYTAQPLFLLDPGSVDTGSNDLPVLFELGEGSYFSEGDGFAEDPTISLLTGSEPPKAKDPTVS
Outline: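 Reporter mRNA induction in HepG2 is measured 24 h after dosing, using transiently transfected multiplexed cis-regulated reporter units. Signal comes from capillary electrophoresis of labelled RT-PCR products, with DMSO as negative control.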

[10] = ATG_MRE_CIS: Attagene CIS-FACTORIAL HepG2 Assay for human Metal Responsive Element (MRE) (AID 2282954); conditions: HepG2 MRE cis-reporter transcription, Attagene multiplex; actives raise or lower the signal
Outline: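 Step one: transfect HepG2 with cis-regulated reporter units. Step two: dose 24 h. Step three: isolate RNA, RT-PCR, 6-FAM label, HpaI digest, capillary electrophoresis. Fit bidirectionally to DMSO.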

[11] = ATG_PBREM_CIS: Attagene CIS-FACTORIAL HepG2 Assay for human Phenobarbital-responsive Enhancer Module (PBREM) (AID 2282955); conditions: HepG2 PBREM cis-reporter, Attagene multiplexed transcription; actives raise or lower the signal
Outline: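 Transfected liver-derived HepG2 cells exposed 24 h; PBREM reporter transcript quantified via RT-PCR and capillary electrophoresis, with activity in either direction referenced to DMSO.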

[12] = molecular target: Paired box protein Pax-6 (Homo sapiens) (UniProt P26367); assay: ATG_Pax6_CIS: Attagene CIS-FACTORIAL HepG2 Assay for human Paired Box 6 (PAX6) (AID 2282956); conditions: HepG2 CIS-FACTORIAL PAX6 reporter transcription, RNA readout; actives raise or lower the signal
Chain of Paired box protein Pax-6 (Homo sapiens) (P26367 whole entry, looked up): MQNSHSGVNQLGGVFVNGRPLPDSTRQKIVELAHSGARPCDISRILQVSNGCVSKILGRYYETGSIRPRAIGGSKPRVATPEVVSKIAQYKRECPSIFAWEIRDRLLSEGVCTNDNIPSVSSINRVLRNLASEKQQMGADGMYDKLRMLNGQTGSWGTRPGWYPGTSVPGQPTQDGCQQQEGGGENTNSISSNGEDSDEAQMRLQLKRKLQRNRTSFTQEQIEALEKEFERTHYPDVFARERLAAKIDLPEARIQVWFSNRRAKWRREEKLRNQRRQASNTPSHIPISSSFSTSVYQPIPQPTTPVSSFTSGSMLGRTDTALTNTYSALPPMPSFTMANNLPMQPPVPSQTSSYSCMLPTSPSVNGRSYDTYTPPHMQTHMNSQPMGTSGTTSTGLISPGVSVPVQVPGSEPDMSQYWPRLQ
Outline: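 HepG2 cells transiently transfected with multiplexed cis-promoter reporter units (endogenous TF activity) were dosed for 24 h. Reporter mRNA was quantified by RT-PCR, 6-FAM labeling, HpaI digestion and capillary electrophoresis; bidirectional fitting versus DMSO baseline.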

[13] = ATG_PXRE_CIS: Attagene CIS-FACTORIAL HepG2 Assay for human Pregnane X Receptor Element (PXRE) (AID 2282957); conditions: HepG2 Attagene CIS-FACTORIAL PXRE reporter, mRNA; actives raise or lower the signal
Outline: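 Cells: HepG2, transiently transfected reporter units under cis promoter control. Exposure: 24 h. Detection: reporter mRNA via RT-PCR/CE fluorescence; bidirectional fitting, DMSO-referenced.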

[14] = ATG_PPRE_CIS: Attagene CIS-FACTORIAL HepG2 Assay for human Peroxisome Proliferator-activated Response Element (PPRE) (AID 2282958); conditions: HepG2 PPRE cis-element reporter, Attagene transcription factor profiling; actives raise or lower the signal
Outline: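 Measured endpoint: PPRE-controlled reporter mRNA, detected by RT-PCR and capillary electrophoresis fluorescence, from transiently transfected HepG2 cells 24 h after dosing. Curves fitted in both directions using DMSO baseline.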

[15] = ATG_RORE_CIS: Attagene CIS-FACTORIAL HepG2 Assay for human RAR-related Orphan Receptor Element (RORE) (AID 2282959); conditions: HepG2 Attagene cis-factorial RORE reporter, mRNA; actives raise or lower the signal
Outline: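 Transiently transfected HepG2 reporter cells were treated 24 h. Reporter transcripts were detected by RT-PCR and capillary electrophoresis, with bidirectional fitting against DMSO.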

[16] = ATG_Sox_CIS: Attagene CIS-FACTORIAL HepG2 Assay for human SRY-box transcription factor (SOX) (AID 2282960); conditions: HepG2 Attagene cis-factorial SOX reporter, mRNA; actives raise or lower the signal
Outline: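 Gain- or loss-of-signal endpoint, fitted bidirectionally with DMSO as negative control. Based on reporter mRNA from transfected HepG2 cells harvested 24 h post-treatment and quantified via RT-PCR and capillary electrophoresis.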

[17] = molecular target: Transcription factor Sp1 (Homo sapiens) (UniProt P08047); assay: ATG_Sp1_CIS: Attagene CIS-FACTORIAL HepG2 Assay for human Specificity Protein 1 (Sp1) (AID 2282961); conditions: HepG2 Sp1 cis-reporter transcription, actives raise or lower the signal
Chain of Transcription factor Sp1 (Homo sapiens) (P08047 whole entry, looked up, the tested form may be a part): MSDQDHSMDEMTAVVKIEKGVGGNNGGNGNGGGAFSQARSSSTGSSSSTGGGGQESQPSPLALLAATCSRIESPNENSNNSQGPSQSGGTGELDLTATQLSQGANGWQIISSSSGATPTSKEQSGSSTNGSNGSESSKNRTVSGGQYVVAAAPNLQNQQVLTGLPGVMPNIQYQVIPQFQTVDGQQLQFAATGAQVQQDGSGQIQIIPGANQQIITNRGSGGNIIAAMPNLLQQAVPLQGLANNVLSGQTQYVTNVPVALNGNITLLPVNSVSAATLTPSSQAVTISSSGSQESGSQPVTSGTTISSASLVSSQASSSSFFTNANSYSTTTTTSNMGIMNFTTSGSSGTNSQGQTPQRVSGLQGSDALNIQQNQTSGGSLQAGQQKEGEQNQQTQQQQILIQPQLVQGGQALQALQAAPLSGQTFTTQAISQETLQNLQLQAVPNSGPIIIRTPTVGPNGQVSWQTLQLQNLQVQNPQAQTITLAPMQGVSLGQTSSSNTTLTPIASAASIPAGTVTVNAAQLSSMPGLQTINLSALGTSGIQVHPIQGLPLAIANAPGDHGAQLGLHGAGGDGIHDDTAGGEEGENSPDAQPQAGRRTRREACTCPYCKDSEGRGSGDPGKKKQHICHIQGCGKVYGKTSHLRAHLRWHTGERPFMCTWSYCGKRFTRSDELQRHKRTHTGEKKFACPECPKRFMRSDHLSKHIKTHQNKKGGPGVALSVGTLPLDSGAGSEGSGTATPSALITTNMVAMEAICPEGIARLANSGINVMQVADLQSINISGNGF
Outline: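 Endpoint reflects endogenous Sp1 transcriptional activity, not an exogenous fusion protein: HepG2 cells with transfected cis-regulated reporters, 24 h dosing, RT-PCR/capillary electrophoresis mRNA read-out, DMSO-normalised bidirectional fit.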

[18] = ATG_SREBP_CIS: Attagene CIS-FACTORIAL HepG2 Assay for human Sterol Regulatory Element Binding (SREBP) (AID 2282962); conditions: HepG2 Attagene cis-factorial SREBP reporter, mRNA; actives raise or lower the signal
Outline: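 HepG2 cells transiently transfected with multiplexed cis-element reporter units report endogenous transcription factor activity. After 24 h of chemical exposure, reporter mRNA was quantified by RT-PCR, 6-FAM labelling, HpaI digestion and capillary electrophoresis; bidirectional fits used DMSO as baseline.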

[19] = molecular target: Signal transducer and activator of transcription 3 (Homo sapiens) (UniProt P40763); assay: ATG_STAT3_CIS: Attagene CIS-FACTORIAL HepG2 Assay for human Signal Transducer and Activator of Transcription 3 (STAT3) (AID 2282963); conditions: HepG2, Attagene cis-factorial STAT3 reporter transcription; actives raise or lower the signal
Chain of Signal transducer and activator of transcription 3 (Homo sapiens) (P40763 whole entry, looked up): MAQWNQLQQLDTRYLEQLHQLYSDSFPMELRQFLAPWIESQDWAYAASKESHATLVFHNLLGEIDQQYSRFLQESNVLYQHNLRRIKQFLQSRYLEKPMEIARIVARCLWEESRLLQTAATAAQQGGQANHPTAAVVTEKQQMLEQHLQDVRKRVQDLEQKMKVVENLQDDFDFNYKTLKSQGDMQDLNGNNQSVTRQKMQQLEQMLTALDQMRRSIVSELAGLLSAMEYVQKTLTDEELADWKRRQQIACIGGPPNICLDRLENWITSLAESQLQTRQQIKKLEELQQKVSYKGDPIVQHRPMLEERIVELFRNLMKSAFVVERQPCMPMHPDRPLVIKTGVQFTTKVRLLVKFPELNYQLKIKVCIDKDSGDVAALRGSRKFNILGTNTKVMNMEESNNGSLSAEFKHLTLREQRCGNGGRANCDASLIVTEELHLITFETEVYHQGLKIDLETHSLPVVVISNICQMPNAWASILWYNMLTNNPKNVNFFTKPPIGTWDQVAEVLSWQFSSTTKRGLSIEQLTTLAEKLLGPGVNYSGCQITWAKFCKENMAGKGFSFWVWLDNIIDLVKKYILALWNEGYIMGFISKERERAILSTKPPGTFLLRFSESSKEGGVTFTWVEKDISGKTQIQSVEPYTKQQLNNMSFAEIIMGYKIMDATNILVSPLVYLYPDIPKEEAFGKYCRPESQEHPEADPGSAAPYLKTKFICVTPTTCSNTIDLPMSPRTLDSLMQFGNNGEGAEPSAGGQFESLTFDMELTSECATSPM
Outline: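 Transcript-level reporter assay. HepG2 transient MRTU transfection, 24 h exposure, fluorescence detection after RT-PCR and CE; DMSO baseline.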

[20] = ATG_TA_CIS: Attagene CIS-FACTORIAL HepG2 Assay for human TA Basal Promoter (AID 2282964); conditions: HepG2 Attagene CIS-factorial TA basal promoter reporter; actives raise or lower the signal
Outline: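 Cis-factorial format in HepG2: reporters report endogenous factors, not chimeric Gal4 fusions. After 24 h treatment, reporter transcripts were measured by RT-PCR-capillary electrophoresis fluorescence, analysed bidirectionally versus DMSO.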

Measured: AC50

FC(F)(F)C(F)(F)C(F)(F)C(F)(F)C(F)(F)C(F)(F)C(F)(F)Br
inactive: [1] | [2] | [3] | [4] | [5] | [6] | [7] | [8] | [9] | [10] | [11] | [12] | [13] | [14] | [15] | [16] | [17] | [18] | [19] | [20]

OCC(F)(F)C(F)(F)C(F)(F)C(F)F
inactive: [1] | [2] | [3] | [4] | [5] | [6] | [7] | [8] | [9] | [10] | [11] | [12] | [13] | [14] | [15] | [16] | [17] | [18] | [19] | [20]

CCN(CC)c1ccc2c(C)cc(=O)oc2c1
inactive: [1] | [2] | [3] | [4] | [5] | [6] | [7] | [8] | [9] | [11] | [15] | [16] | [17] | [18] | [20]
active: [10] 71.9 µM | [12] 65.9 µM | [13] 2.92 µM | [14] 50.2 µM

CCN(Cc1cccc(S(=O)(=O)O)c1)c1ccc(C(=C2C=CC(=[N+](CC)Cc3cccc(S(=O)(=O)O)c3)C=C2)c2ccc(O)cc2S(=O)(=O)[O-])cc1
active: [14] 17.8 µM
inactive: [1] | [2] | [3] | [4] | [5] | [6] | [7] | [8] | [9] | [10] | [11] | [12] | [13] | [15] | [16] | [17] | [18] | [19] | [20]

FC(F)(F)C(F)(F)C(F)(F)CI
inactive: [1] | [2] | [3] | [4] | [5] | [6] | [7] | [8] | [9] | [10] | [11] | [12] | [13] | [14] | [15] | [16] | [17] | [18] | [19] | [20]

CC(CCl)OP(=O)(OC(C)CCl)OC(C)CCl (centres undefined)
inactive: [1] | [2] | [3] | [4] | [5] | [6] | [7] | [8] | [9] | [10] | [11] | [12] | [14] | [15] | [16] | [17] | [18] | [19] | [20]
active: [13] 3.53 µM

Nc1ccc(Oc2cccc(Oc3ccc(N)cc3)c2)cc1
inactive: [6] | [8] | [11] | [16] | [17]
active: [1] 178 µM | [2] 24.6 µM | [3] 181 µM | [4] 24.7 µM | [5] 137 µM | [7] 26.9 µM | [9] 160 µM | [10] 64.6 µM | [12] 71 µM | [13] 25.7 µM | [14] 89.5 µM | [15] 14.9 µM | [18] 136 µM | [19] 173 µM | [20] 26.8 µM

FC(F)(F)C(F)(F)C(F)(F)C(F)(F)C(F)(F)C(F)(F)C(F)(F)C(F)(F)F
inactive: [1] | [2] | [3] | [4] | [5] | [6] | [7] | [8] | [9] | [10] | [11] | [12] | [13] | [14] | [15] | [16] | [17] | [18] | [19] | [20]

C=CC(=O)OCC(F)(F)C(F)(F)C(F)(F)C(F)(F)COC(=O)C=C
inactive: [2] | [3] | [5] | [6] | [11] | [13] | [14] | [19] | [20]
active: [1] 81.1 µM | [4] 61.4 µM | [7] 33.8 µM | [8] 60.3 µM | [9] 79 µM | [10] 56.7 µM | [12] 62.1 µM | [15] 40.3 µM | [16] 56.2 µM | [17] 44.7 µM | [18] 72.4 µM
